PAX8 reporter: PAX8 transcriptional activity inhibition; inhibition, % at 12.6 µM; hit rate 1.2% among 360,000; AID 652154; RMG-I TPO-luciferase reporter, SteadyGlo, 24 h;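 active means mean replicate inhibition at least 60% with every replicate also reaching 60%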;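 further: luciferase light reporting Pax8 driven TPO promoter activity; plate controls were median of neutral control wells for no effect and mitoxantrone controls for full effect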
INS-1E GSIS act: GLuc luminescence reporter in INS-1E cells, primary screen for activators of glucose-dependent secretion of insulin. INS-1E GLuc reporter insulin secretion, 2-3 h. activation, % at 16.6 µM. hit rate 0.61% among 370,000. AID 743287;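 active means lowest replicate activation of at least 40%, so every replicate reaches that level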;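 further: 0% = median of neutral control wells and 100% = median of IBMX positive control wells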
miR-122 sensor: miR-122 inhibition in Huh7 cells; Huh7 miR-122 Renilla luciferase sensor, 48 h; neutral wells = 0, positive control = 100; activation (reporter increase), % at 12.5 µM; hit rate 0.3% among 340,000;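 active means mean replicate activation score at least 90 and every replicate individually at or above 90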;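 further: higher luciferase means less miR-122 activity so hits act as miR-122 inhibitors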
HIV Env fusion: inhibitors of HIV Env-mediated cell fusion. HeLa-JRFL Env/CEM21 cell fusion, luciferase. inhibition, % at 12.3 µM. hit rate 1.1% among 360,000. AID 651610;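 active means mean replicate inhibition score of at least 50 and every replicate individually at or above 50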;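 further: 0% = plate neutral controls and 100% = maraviroc near 300 nM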
Statin myotox sup: protects C2C12 myotubes from simvastatin toxicity; hit rate 0.78% among 330,000; ATP luminescence, 48 h; scaled: DMSO 0, geranylgeraniol control 100; rescue of ATP level, % at 7.49 µM;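 active means mean ATP rescue above about 67%, or every replicate alone reaching that limit, limit read from the data, passing the limit was not always enough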;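 further: myotubes were challenged with 10 µM simvastatin during compound exposure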
EWS-Fli inh: EWS/Fli transcriptional activity inhibition | AID 651661 | inhibition, % at 12.6 µM | hit rate 0.67% among 350,000 | A673 NR0B1-luciferase reporter, viability-normalised;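 active means mean inhibition of at least 50% after viability correction, with every replicate also passing that limit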;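 further: firefly luciferase signal divided by Alamar Blue viability fluorescence both relative to DMSO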
* marks the source's active call; other numbers are inactive results; nt = no result shown; [ ] = another dose, or the depositor's remark. A selection: hits, their analogues and other compounds. The true share with any hit is near 3.1%.

SMILES | PAX8 reporter | INS-1E GSIS act | miR-122 sensor | HIV Env fusion | Statin myotox sup | EWS-Fli inh
CSc1nnc(NC(=O)c2nc(S(=O)(=O)Cc3ccccc3F)ncc2Cl)s1 | 1 | 4 | 1 | -187 | -83 | 28
N=c1n(-c2ccccc2)c(O)cc(=O)n1-c1ccccc1 | -2 | nt | -5 | -23 | 123* | nt
CC1=CCn2c(=O)c3ccccc3c(=O)n2C1 | 0 | 8 | -4 | -13 | 125* | -4
CCC(C)NC(=O)c1nc2c(nnn2Cc2ccccc2Cl)c(=O)[nH]1 (configuration not stated) | -2 | -14 | nt | 3 | nt | 11
O=C(OCCOc1ccc(Br)cc1)c1cnccn1 | nt | nt | 2 | nt | 117* | nt
CCCN1[C@@H]2Cn3c(ccc(-c4ccccc4)c3=O)[C@H]1[C@@H](C(=O)NCCCN1CCOCC1)[C@@H]2CO | nt | 4 | -3[16.7 µM] | nt | -9 | 0
COc1ccc(C)cc1NS(=O)(=O)c1ccc(NS(=O)(=O)c2ccc(NC(C)=O)cc2)cc1 | nt | -1 | -1 | nt | 3 | 11
O=C(CS(=O)(=O)c1cn(CC(=O)N2CCCC2)c2ccccc12)Nc1ccccc1 | nt | 29 | -3 | nt | nt | -10
CCOC(=O)/C(C#N)=C/c1c(N2CCCCCC2)nc2ccccn2c1=O | -18 | -1 | 1 | -5 | -4 | 10
C[C@H](CO)N1C[C@H](C)[C@H](CN(C)Cc2ccc(-c3ccccc3)cc2)Oc2ccc(NS(=O)(=O)c3ccc(F)cc3)cc2CC1=O | 113* | -7 | -2[16.7 µM] | 1[16.7 µM] | 25 | -14
CC(C)NC(=O)Nc1ccc2c(c1)C(=O)N([C@H](C)CO)C[C@H](C)[C@@H](CN(C)S(=O)(=O)c1ccc(F)cc1)OCCCC[C@@H](C)O2 | -40 | -3 | -2[16.7 µM] | -13[16.7 µM] | nt | -16
CO[C@H]1CN(C)C(=O)c2ccc(NC(=O)NC(C)C)cc2OC[C@@H](C)N(S(C)(=O)=O)C[C@@H]1C | -2 | -4 | nt | nt | nt | 3
Cc1noc(C)c1NC(=O)N[C@@H]1C=C[C@H](CC(=O)NCCCN(C)C)O[C@@H]1CO | nt | 7 | nt | nt | 4 | nt
CCCN1C[C@@H](C)[C@@H](OC)CN(C)C(=O)c2cc(NC(=O)CC(F)(F)F)ccc2OC[C@@H]1C | 10 | -4 | nt | nt | nt | -16
O=C(NCc1ccccc1)c1nc(S(=O)(=O)Cc2ccccc2)ncc1Cl | 20 | 42 | 0 | 30 | -574 | nt
O=C(N/C(=C\c1ccccc1)C(=O)N1CCN(CCO)CC1)c1ccccc1 | 5 | -4 | -7 | 79* | nt | nt
CN1C(=O)c2cc(NC(=O)Nc3ccccc3F)ccc2OC[C@@H]2O[C@@H](CC(=O)O)CC[C@@H]21 | -15 | 9 | -3[16.7 µM] | 26[16.7 µM] | 6 | 5
COc1ccccc1C1CC(c2ccco2)=NN1c1ccccc1 (configuration not stated) | 80* | -10 | nt | nt | nt | 6
CCCCCCCCN1[C@@H](CC(=O)OC)c2cc(C(F)(F)F)ccc2S1(=O)=O | 0 | -39 | -2 | 15 | -2 | -1
O=C(O)c1ccc(OS(=O)(=O)c2cccc(C(F)(F)F)c2)cc1 | -5 | 73* | -1 | 0 | 11 | 6
C[C@H](O)[C@@H]1CN2CCc3c([nH]c4ccc(-c5ccc6c(c5)OCO6)cc34)[C@@H]2C[C@@H]1N(C)C(=O)NC1CCCCC1 | 90* | -22 | 65 | -12 | -47 | 43
CCC(=O)Nc1ccc2c(c1)C(=O)N(C)[C@H]1CC[C@@H](CC(=O)NCc3ccccc3)O[C@@H]1CO2 | 0 | -10 | -1[16.7 µM] | 6[16.7 µM] | -5 | 3
CCOC(=O)c1c(-c2ccc(C)o2)csc1NC(=O)CN1CCOCC1 | nt | nt | -5 | -21 | -6 | nt
C#CCOCCOCCOCCNc1nc(N2CCOCC2)nc(N2CCN(C(=O)CCCCCCCCCCNC(=O)[C@@H]([C@H](C)CC)n3cc(CCCCCN)nn3)CC2)n1 | -2 | 25 | -7 | 21 | 99* | 9
COCC(=O)N(C)C[C@H]1Oc2cc(C3=CCCCC3)ccc2S(=O)(=O)N([C@H](C)CO)C[C@H]1C | nt | -8 | -9[16.7 µM] | 5[16.7 µM] | -17 | -4

Screening results from PubChem.
